PubChem BioAssay (NCATS)

Target: Cytochrome P450 3A4 (Homo sapiens) (UniProt P08684)
Assay: qHTS Assay for Activators of Cytochrome P450 3A4 (AID 885); note: nearly all actives have a fitted effect of over 65% in size
Details: recombinant CYP3A4, Luciferin-PPXE luminescence, 60 min; series mostly up to 57.1 µM; activity change, positive = activation: at the top concentration; active = well fitted activation curve with a large enough effect; inconclusive = small, poorly fitted or top-dose-only effect; inactive = no such curve, though single readings can be large or run the other way
Method in brief: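 20nM CYP3A4 + 25uM Luciferin-PPXE (=KM), 200mM KPO4; cpd 10 min RT; NADPH regen, 60 min RT; stop w/ detection buffer, 20 min; luminescence. Normalized to 57 uM ketoconazole.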

Cytochrome P450 3A4 (Homo sapiens), sequence (P08684 whole entry, looked up): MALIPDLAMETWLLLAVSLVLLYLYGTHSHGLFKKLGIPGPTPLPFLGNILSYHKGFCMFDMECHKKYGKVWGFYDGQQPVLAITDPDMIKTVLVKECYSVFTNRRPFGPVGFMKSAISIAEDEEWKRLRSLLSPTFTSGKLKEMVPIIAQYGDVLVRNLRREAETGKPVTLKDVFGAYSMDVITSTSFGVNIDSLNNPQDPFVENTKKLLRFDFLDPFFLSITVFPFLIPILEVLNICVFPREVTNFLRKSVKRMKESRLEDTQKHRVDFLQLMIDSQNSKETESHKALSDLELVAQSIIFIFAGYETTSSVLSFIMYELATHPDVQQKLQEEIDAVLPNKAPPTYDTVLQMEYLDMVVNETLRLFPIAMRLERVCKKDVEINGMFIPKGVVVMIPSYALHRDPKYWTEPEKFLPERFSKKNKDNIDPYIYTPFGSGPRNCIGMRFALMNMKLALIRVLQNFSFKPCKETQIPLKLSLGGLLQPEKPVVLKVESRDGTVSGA

Activity change, positive = activation, inactive:
Cn1c(N)c(C(=O)COC(=O)c2ccnc3ccccc23)c(=O)n(C)c1=O -56.8%
CCCNC(=O)OC[C@@H]1O[C@H](CCO/N=C(\C)CCN2CCc3nc(CC)c(CC)cc3C2)C=C[C@@H]1Oc1ccc(OC)cc1 -86.1% [at 11.4 µM]
O=C1C(Cl)=C(NC2CCc3ccccc32)C(=O)c2ncccc21 (configuration not stated) -96.7%
COC(=O)[C@@H]1CC[C@H](C)[C@@H](c2ccc(C)cc2)N1C(=O)c1ccc(/C=N\O[C@@H](C)c2cn([C@H]3COC[C@H]3O)nn2)cc1 -43.4% [at 11.4 µM]
CCC1=C2CC[C@H]3C(=O)NC(=O)[C@H]3[C@H]2[C@@]2(C)C(=O)N(CC3CC3)C(=O)N2C1=O -36.8%
COC(=O)C1(C)C=CC2(CCCCC2)N1C(=O)c1ccccc1 (configuration not stated) -46.1%
COC(=O)c1cccc(C23CC4(C2)[C@H](CN(CC2CCCCC2)[C@@H]4c2ccccc2)C3c2ccc(C(F)(F)F)cc2)c1 (some centres not stated) -57.7%
Cn1c(N)c(C(=O)COC(=O)c2cc(-c3ccccc3)nc3ccccc23)c(=O)n(Cc2ccccc2)c1=O -47.3%
COC(=O)N1C2(C=CC1(C)C(=O)NCc1ccc(N(C)C)cc1)CCCCC2 (configuration not stated) -54.6%
CCc1cc2c(nc1CC)CCN(CC/C(C)=N/OC[C@@H](C)[C@H](OCc1ccccc1)C(C)C)C2 -34.8% [at 11.4 µM]
CO[C@@H]1/C=C\CC(=O)N[C@@H](C)C(=O)OC[C@@H](OC)[C@H](C)CCCC(=O)OC[C@H]1C -57.1% [at 11.4 µM]
O=C1[C@H]2[C@H]3[C@H](O)[C@H](O)C/C(=N/OC[C@@H](O)COCc4ccco4)[C@H]3CC[C@@H]2C(=O)N1Cc1ccccc1 -57.9% [at 11.4 µM]
